Bioassay records as filed in PubChem BioAssay.
Rows were chosen to be rich in hits. Some 0.93% of all compounds tested hit in one or more screens of this group.
CDC25B CDK2 inh: human CDC25B-CDK2/CyclinA binding inhibition; HTRF CDC25B-CDK2/CyclinA binding, anti-His/anti-Flag; stronger effect = higher value; z-score (concentration not given with the values); hit rate 0.72% among 94,000; AID 1259370; in the data active means z-score above about 3.2
TAR Tat displ: HIV-1 TAR-Tat binding disruption; hit rate 0.6% among 100,000; HIV-1 TAR RNA, Tat peptide displacement FRET; stronger effect = higher value; z-score (concentration not given with the values); active means z-score of 3 or more in at least 2 runs
Active calls of the source: *; ! = a repeat was not active.

How did O=C1NC(c2ccco2)c2c1n[nH]c2-c1ccco1 (stereo not given) do in these assays?
CDC25B CDK2 inh: 5.3*; TAR Tat displ: 2.38

Results for CCn1c(NC(=O)Nc2ccc(C)cc2Cl)cc2sccc21 ?
CDC25B CDK2 inh: 2.77; TAR Tat displ: -6.71

Results for CC(=O)N1CCc2cc(Br)cc(S(=O)(=O)NCc3nc4nc(C)cc(C)n4n3)c21 ?
CDC25B CDK2 inh: -1.5; TAR Tat displ: 1.52

Results for COC(=O)C1=C(C)NC2=C(C(=O)CC(c3ccccc3)C2)C1c1ccccc1Br (stereo not given) ?
CDC25B CDK2 inh: -2.52; TAR Tat displ: 1.03

What do the screens show for `CC(c1ccccc1)N1CSC2=C(C#N)C(c3cccs3)CC(=O)N2C1` (stereo not given)?
CDC25B CDK2 inh: 4.42*; TAR Tat displ: 9.76*

How did CC(CS(=O)(=O)c1ccc2c(c1)NC(=O)CS2)C(=O)NCc1ccco1 (stereo not given) do in these assays?
TAR Tat displ: 5.27*

How did CCOC(=O)c1sc2nc(C)nc(Oc3ccc(OCC)cc3)c2c1C do in these assays?
TAR Tat displ: -0.13

What do the screens show for `Cc1cccc(-c2nc3c4c(C)c(C)n(-c5cccnc5)c4ncn3n2)c1`?
CDC25B CDK2 inh: -1.42; TAR Tat displ: 1.68

How did Cc1ccc(NC(=O)N2CC(C)Oc3ccc(C)cc32)c(C)c1 (stereo not given) do in these assays?
TAR Tat displ: 0.91

Results for Cc1ccc(Nc2ncnc3ccccc23)cc1C ?
CDC25B CDK2 inh: 11*!

Results for C[C@@H]1C[C@H]2O[C@@H]2/C=C\C=C\C(=O)Cc2c(Cl)c(O)cc(O)c2C(=O)O1 ?
TAR Tat displ: 4.98*

What do the screens show for `O=C(NC1CCCC1)c1nnc(CS(=O)(=O)c2ccccc2)o1`?
TAR Tat displ: -1.96

Results for O=C(OCc1cc(=O)n2c(-c3ccccc3)csc2n1)c1cccs1 ?
TAR Tat displ: -0.44

How did COc1cc(C2CC(=O)Nc3nc(N)[nH]c(=O)c32)ccc1O (stereo not given) do in these assays?
CDC25B CDK2 inh: -1.86; TAR Tat displ: -1.22

What do the screens show for `Cc1oc(-c2ccc(Cl)cc2)cc1-c1nn2c(-c3ccco3)nnc2s1`?
CDC25B CDK2 inh: -1.29; TAR Tat displ: 1.43

How did Cc1ccc2nc(NC3=NCN(CCN4CCOCC4)CN3)nc(C)c2c1 do in these assays?
CDC25B CDK2 inh: 0.22; TAR Tat displ: 2.35

What do the screens show for `O=C(Nc1ccc2c(c1)OCCO2)N1CCN(c2nc3cc(F)ccc3n3cccc23)CC1`?
TAR Tat displ: -0.07

Results for CCC(C)NC(=O)Nc1ccc2sc(NS(=O)(=O)c3ccccc3)nc2c1 (stereo not given) ?
TAR Tat displ: 2.37

How did O=C(Nc1nn2c(-c3ccco3)nnc2s1)C1CCCCC1 do in these assays?
CDC25B CDK2 inh: -0.25; TAR Tat displ: 2.13

Results for Cc1cc(=O)n2nc(N3CCCC(C(=O)NCCCSC4CCCCC4)C3)sc2n1 (stereo not given) ?
CDC25B CDK2 inh: -0.32; TAR Tat displ: 5.14

How did COc1ccc(Nc2nc(-c3ccccn3)cs2)cc1 do in these assays?
CDC25B CDK2 inh: -1.76; TAR Tat displ: 1.61

Results for COc1cccc(C2CC(=O)N3CN(CCCc4ccccc4)CSC3=C2C#N)c1 (stereo not given) ?
CDC25B CDK2 inh: 4.95*; TAR Tat displ: 1.35

What do the screens show for `CCc1nnc(NC(=O)c2cc(=O)n3c(nc4ccccc43)s2)s1`?
TAR Tat displ: 3.75*

What do the screens show for `O=S(=O)(NC1CCCCC1Nc1ccc(F)cc1)c1ccccc1` (stereo not given)?
CDC25B CDK2 inh: 8.62*; TAR Tat displ: 2.87

How did O=C1c2ccccc2C(=O)c2cc(NC(=O)C(Cl)(Cl)Cl)ccc21 do in these assays?
CDC25B CDK2 inh: 16.1*

What do the screens show for `CCOC(=O)c1c(C)[nH]c(C)c1S(=O)(=O)N1CCCC(C(=O)NC2CCCCC2)C1` (stereo not given)?
TAR Tat displ: -0.06

Results for CC1CCN(C(=O)C2CCN(c3nc(-c4ccc(C(C)C)cc4)no3)CC2)CC1 ?
TAR Tat displ: -0.36

How did CN1C(=O)CSc2ccc(NC(=O)Nc3cccnc3)cc21 do in these assays?
CDC25B CDK2 inh: 19.4*; TAR Tat displ: 0.7

Results for CCn1c(SCC(=O)Nc2nc3ccccc3s2)nnc1-c1cc2ccccc2o1 ?
TAR Tat displ: 1.85

Results for O=C1CCCc2oc3c(cc(NS(=O)(=O)c4cccc([N+](=O)[O-])c4)c4ccccc43)c21 ?
CDC25B CDK2 inh: -0.92

What do the screens show for `O=C(CSc1nnc(-c2cccnc2)o1)NC1CCCC1`?
CDC25B CDK2 inh: 0.52; TAR Tat displ: 4.56*

Results for Cc1nnsc1C(=O)Nc1c(C(=O)Nc2ccccc2)oc2ccccc12 ?
CDC25B CDK2 inh: 1.02; TAR Tat displ: -0.21

Results for COc1ccc(-c2[nH]nc3nc(-c4ccc(OC)cc4OC)cc(C(=O)O)c23)cc1 ?
TAR Tat displ: 1.83

What do the screens show for `CC(C)OC(=O)Cn1c2ccccc2c2nc3ccccc3nc21`?
CDC25B CDK2 inh: -1.43; TAR Tat displ: 2.86

How did Nc1cc(S(=O)(=O)O)c(N)c2c1C(=O)c1ccccc1C2=O do in these assays?
CDC25B CDK2 inh: -2.42

What do the screens show for `CCN1CCN(CCCNC(=O)c2oc3ccc4c(c3c2C)C(O)CC2(CCCCC2)O4)CC1` (stereo not given)?
TAR Tat displ: 0.6

Results for CC(C)n1cc2c(c1-c1ccc(Cl)cc1)c(=O)n(C)c(=O)n2C ?
CDC25B CDK2 inh: -1.33; TAR Tat displ: 1.04

What do the screens show for `COc1ccc(Nc2nc(-c3cc4c(ccc5ccccc54)oc3=O)cs2)cc1`?
CDC25B CDK2 inh: 10.4*

Results for N#CC(C#N)=NNc1cccc(F)c1C#N ?
CDC25B CDK2 inh: -2.5

What do the screens show for `CC(C)N1CCn2c(nc3cc(NC(=O)c4ccco4)ccc32)C1`?
CDC25B CDK2 inh: 10.3*; TAR Tat displ: 18.7*

What do the screens show for `CN(CCO)CCNc1cc(N2CCOCC2)c2noc3c2c1C(=O)c1ccccc1-3`?
CDC25B CDK2 inh: -1.56; TAR Tat displ: -5.47

Results for Oc1cc(O)cc(/C=C/c2ccc(O)c(O)c2)c1 ?
CDC25B CDK2 inh: 1.74; TAR Tat displ: 36.8*

What do the screens show for `O=C(CSc1ncnc2c1sc1cccc(F)c12)N1CCCCC1`?
TAR Tat displ: -0.7

Results for CCc1noc2nc(C)nc(N3CCCC(C(=O)NC4CC4)C3)c12 (stereo not given) ?
TAR Tat displ: 3.72

What do the screens show for `CCc1ccc(C(=O)CC2(O)C(=O)N(C(C)C)c3ccccc32)cc1` (stereo not given)?
CDC25B CDK2 inh: 15.8*; TAR Tat displ: -0.46

Results for CCOc1ccc(-c2csc(-c3cc4c([nH]c3=O)CC(c3ccco3)CC4=O)n2)cc1 (stereo not given) ?
CDC25B CDK2 inh: 18.9*; TAR Tat displ: -5.33

What do the screens show for `CCCS(=O)(=O)N1CCCc2ccc(NS(=O)(=O)c3cc(F)ccc3F)cc21`?
TAR Tat displ: 7.25*

How did CN(Cc1ccccc1)c1oc(/C=C/c2ccc(F)cc2)nc1C#N do in these assays?
CDC25B CDK2 inh: -2.27; TAR Tat displ: 1.28

Results for CC1=C(c2ccccc2)S(=O)(=O)NC1=NCc1ccccc1C ?
CDC25B CDK2 inh: -4.04; TAR Tat displ: 1.41

Results for N#CC1=C2SCN(Cc3ccccc3)CN2C(=O)CC1c1cccc(F)c1 (stereo not given) ?
CDC25B CDK2 inh: 4.89*; TAR Tat displ: 1.06

How did COCCCNC(=O)C1CCN(S(=O)(=O)N2CCOCC2)CC1 do in these assays?
TAR Tat displ: 1.1

What do the screens show for `CN(Cc1ccc(F)cc1)Cc1cc(=O)c2cc(Cl)ccc2[nH]1`?
TAR Tat displ: -0.79

Results for CCc1nnc(NC(=O)CSc2ccc3nnc(-c4ccncc4)n3n2)s1 ?
CDC25B CDK2 inh: -0.12; TAR Tat displ: 1.14

Results for Cc1ccc(S(=O)(=O)Nc2ccc3c(c2)ncn3-c2ccccc2)cc1 ?
CDC25B CDK2 inh: -0.26
